{"source": "PubChem BioAssay (EPA / NIEHS)", "note": "Inconclusive results are not listed. A structure can be active in one record and inactive in another. Calls of active or inactive are those of the source. How the source made its calls, unless noted: active means hit-call score of the fitted dose curve at least 0.9, where 1 is the maximum; inactive means score below 0.9.", "data": [{"target": "Steroid hormone receptor ERR1 (Homo sapiens) (UniProt P11474)", "sequence (P11474 whole entry, looked up, the tested form may be a part)": "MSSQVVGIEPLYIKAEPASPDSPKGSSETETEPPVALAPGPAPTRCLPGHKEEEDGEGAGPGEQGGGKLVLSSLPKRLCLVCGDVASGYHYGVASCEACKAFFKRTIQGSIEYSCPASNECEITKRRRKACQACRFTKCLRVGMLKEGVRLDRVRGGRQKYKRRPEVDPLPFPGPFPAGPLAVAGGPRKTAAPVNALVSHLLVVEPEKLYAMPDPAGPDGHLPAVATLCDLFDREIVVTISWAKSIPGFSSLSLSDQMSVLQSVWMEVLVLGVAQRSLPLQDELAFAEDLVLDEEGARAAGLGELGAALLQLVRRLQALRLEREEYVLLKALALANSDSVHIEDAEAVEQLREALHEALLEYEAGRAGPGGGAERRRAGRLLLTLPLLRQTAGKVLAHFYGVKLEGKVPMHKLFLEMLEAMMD", "assay": "ATG_ERRa_TRANS: Attagene TRANS-FACTORIAL HepG2 Assay for human Estrogen-Related Receptor alpha (ERRa) (AID 2282971; active means hit-call score of the fitted dose curve at least 0.9, where 1 is the maximum)", "settings": "HepG2 Attagene TRANS reporter, ERRa transactivation", "procedure,_shortened": "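Transfected HepG2, 24 h dosing, ERRa-Gal4 chimera driving GAL4-UAS reporter. Readout: reporter mRNA via RT-PCR plus capillary electrophoresis (fluorescence). Positive direction vs DMSO control.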", "values": [{"smiles": "CCOP(=O)(OCC)SCCSCC", "outcome": "inactive"}, {"smiles": "C=C(C)[C@@H]1CC=C(C=O)CC1", "outcome": "inactive"}, {"smiles": "N#Cc1ccncc1", "outcome": "inactive"}, {"smiles": "CN(C)c1ccc(N=O)cc1", "outcome": "inactive"}, {"smiles": "FC(F)OCC(F)(F)C(F)(F)F", "outcome": "inactive"}, {"smiles": "C=CC(=O)OCC(COC(=O)C=C)(COC(=O)C=C)COC(=O)C=C", "outcome": "inactive"}, {"smiles": "CC(C)[C@H](C(=O)OC(C#N)c1cccc(Oc2ccccc2)c1)c1ccc(OC(F)F)cc1", "note": "(stereo partly drawn)", "outcome": "inactive"}, {"smiles": "O=[N+]([O-])c1c2ccccc2cc2ccccc12", "outcome": "inactive"}, {"smiles": "CCCSP(=S)(OCC)Oc1ccc(Cl)cc1Cl", "note": "(stereo not drawn)", "outcome": "inactive"}, {"smiles": "CCOC(=O)CCN(SN(C)C(=O)Oc1cccc2c1OC(C)(C)C2)C(C)C", "outcome": "inactive"}, {"smiles": "C=CC(F)(C(F)(F)F)C(F)(F)C(F)(F)F", "note": "(stereo not drawn)", "outcome": "inactive"}, {"smiles": "N#Cc1ccccc1Cl", "outcome": "inactive"}, {"smiles": "CNC(=O)N(C)c1nc2ccccc2s1", "outcome": "inactive"}, {"smiles": "CCOP(=S)(OCC)O/N=C(\\C#N)c1ccccc1", "outcome": "inactive"}, {"smiles": "O=C(Cl)OCCOCCOC(=O)Cl", "outcome": "inactive"}, {"smiles": "O=C(O)C1(c2ccc3c(c2)OC[C@H](Cc2ccc(-c4ccccc4)cc2)[C@H]3O)CCCC1", "outcome": "inactive"}, {"smiles": "Clc1cccc(Cl)c1Cl", "outcome": "inactive"}, {"smiles": "Cc1cc(C(C)(C)c2ccc(O)c(C)c2)ccc1O", "outcome": "inactive"}, {"smiles": "OC[C@@H](O)[C@H]1O[C@@H]2O[C@H](C(Cl)(Cl)Cl)O[C@@H]2[C@H]1O", "outcome": "inactive"}, {"smiles": "C=CCOC(F)(C(F)(F)F)C(F)(F)F", "outcome": "inactive"}, {"smiles": "CC(=O)CN(CC(C)=O)N=O", "outcome": "inactive"}, {"smiles": "O=[N+]([O-])c1cc([As](=O)(O)O)ccc1O", "outcome": "inactive"}, {"smiles": "Cc1ccc(CCl)cc1", "outcome": "inactive"}]}, {"target": "X-box-binding protein 1 (Homo sapiens) (UniProt P17861)", "sequence (P17861 whole entry, looked up)": "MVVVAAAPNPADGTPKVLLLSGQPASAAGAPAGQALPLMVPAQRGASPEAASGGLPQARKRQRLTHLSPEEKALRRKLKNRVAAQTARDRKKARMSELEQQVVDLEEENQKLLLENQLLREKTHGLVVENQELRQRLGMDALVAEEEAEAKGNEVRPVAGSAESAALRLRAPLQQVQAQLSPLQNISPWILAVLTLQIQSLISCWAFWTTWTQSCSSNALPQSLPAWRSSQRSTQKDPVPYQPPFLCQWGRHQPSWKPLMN", "assay": "ATG_Xbp1_CIS: Attagene CIS-FACTORIAL HepG2 Assay for human X-box Binding Protein 1 (XBP1) (AID 2282972)", "settings": "HepG2 XBP1 cis-element reporter, Attagene multiplex; actives raise or lower the signal", "procedure,_shortened": "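Changes in reporter transcript abundance, read by RT-PCR and capillary electrophoresis, reflect endogenous transcription factor activity. Transfected HepG2 cells received compound for 24 hours; DMSO defined baseline for bidirectional analysis.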", "values": [{"smiles": "CCN(N=O)C(N)=O", "outcome": "inactive"}, {"smiles": "CCOP(=O)(OCC)SCCSCC", "outcome": "inactive"}, {"smiles": "Brc1ccc(Br)cc1", "outcome": "inactive"}, {"smiles": "C=C(C)[C@@H]1CC=C(C=O)CC1", "outcome": "inactive"}, {"smiles": "CCOc1cc(C=O)ccc1O", "outcome": "inactive"}, {"smiles": "CCCCCCCCBr", "outcome": "inactive"}, {"smiles": "N#Cc1ccncc1", "outcome": "inactive"}, {"smiles": "Clc1cccc(Cl)c1", "outcome": "inactive"}, {"smiles": "CN(C)c1ccc(N=O)cc1", "outcome": "inactive"}, {"smiles": "FC(F)OCC(F)(F)C(F)(F)F", "outcome": "inactive"}, {"smiles": "C=CC(=O)OCC(COC(=O)C=C)(COC(=O)C=C)COC(=O)C=C", "AC50": "8.13 µM (active)"}, {"smiles": "CC(C)[C@H](C(=O)OC(C#N)c1cccc(Oc2ccccc2)c1)c1ccc(OC(F)F)cc1", "note": "(stereo partly drawn)", "outcome": "inactive"}, {"smiles": "CN(N=O)C(N)=O", "outcome": "inactive"}, {"smiles": "O=[N+]([O-])c1c2ccccc2cc2ccccc12", "outcome": "inactive"}, {"smiles": "CCCSP(=S)(OCC)Oc1ccc(Cl)cc1Cl", "note": "(stereo not drawn)", "outcome": "inactive"}, {"smiles": "CCOC(=O)CCN(SN(C)C(=O)Oc1cccc2c1OC(C)(C)C2)C(C)C", "outcome": "inactive"}, {"smiles": "C=CC(F)(C(F)(F)F)C(F)(F)C(F)(F)F", "note": "(stereo not drawn)", "outcome": "inactive"}, {"smiles": "OCCCCO", "outcome": "inactive"}, {"smiles": "N#Cc1ccccc1Cl", "outcome": "inactive"}, {"smiles": "CNC(=O)N(C)c1nc2ccccc2s1", "outcome": "inactive"}, {"smiles": "CCOP(=S)(OCC)O/N=C(\\C#N)c1ccccc1", "outcome": "inactive"}, {"smiles": "Nc1ccc(Br)cc1", "outcome": "inactive"}, {"smiles": "O=c1oc2ccccc2c(O)c1C(CC(O)c1ccc(-c2ccc(Br)cc2)cc1)c1ccccc1", "note": "(stereo not drawn)", "AC50": "41.7 µM (active)", "outcome": "inactive"}, {"smiles": "Cc1cc(Cl)ccc1N", "outcome": "inactive"}, {"smiles": "O=C(Cl)OCCOCCOC(=O)Cl", "outcome": "inactive"}, {"smiles": "CC(F)(F)CC(F)(F)F", "outcome": "inactive"}, {"smiles": "O=C(O)C1(c2ccc3c(c2)OC[C@H](Cc2ccc(-c4ccccc4)cc2)[C@H]3O)CCCC1", "outcome": "inactive"}, {"smiles": "Clc1cccc(Cl)c1Cl", "outcome": "inactive"}, {"smiles": "COc1ccc([N+](=O)[O-])cc1O", "outcome": "inactive"}, {"smiles": "Cc1cc(C(C)(C)c2ccc(O)c(C)c2)ccc1O", "AC50": "36.4 µM (active)"}, {"smiles": "OC[C@@H](O)[C@H]1O[C@@H]2O[C@H](C(Cl)(Cl)Cl)O[C@@H]2[C@H]1O", "outcome": "inactive"}, {"smiles": "C=CCOC(F)(C(F)(F)F)C(F)(F)F", "outcome": "inactive"}, {"smiles": "CC(=O)CN(CC(C)=O)N=O", "outcome": "inactive"}, {"smiles": "C=CCc1ccccc1O", "outcome": "inactive"}, {"smiles": "O=[N+]([O-])c1cc([As](=O)(O)O)ccc1O", "outcome": "inactive"}, {"smiles": "CCOC(=O)C(SP(=S)(OC)OC)c1ccccc1", "note": "(stereo not drawn)", "outcome": "inactive"}, {"smiles": "CCC(C)(C#N)N=NC(C)(C#N)CC", "note": "(stereo not drawn)", "outcome": "inactive"}, {"smiles": "Cc1ccc(CCl)cc1", "outcome": "inactive"}, {"smiles": "CS(=O)(=O)c1ccc(C(=O)C2C(=O)CCCC2=O)c(Cl)c1COCC(F)(F)F", "outcome": "inactive"}]}]}
